Experimental findings from PubChem BioAssay (NCATS) are described below.

Where “and” joins values, the source holds several entries; their conditions need not be identical. Equal entries are not always repeated. Results filed as inconclusive are left out. Calls of active or inactive are those of the source. The call rests on the fitted dose curve; in most records, active means well fitted curve in the direction sought with a large enough effect; inconclusive means small, poorly fitted or top-dose-only effect, or another doubt; inactive means no such curve, though single readings can be large; an effect the other way counts as inactive or inconclusive.

Assay [1] in a line: P-glycoprotein substrates identified in KB-8-5-11 adenocarcinoma cell line, qHTS therapeutic library screen (AID 1346987). Further: nearly all actives have a fitted effect of over 65% in size. Further: potency means the concentration at half of the fitted maximal effect. In outline:
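Compounds are pinned in dose-response onto KB-8-5-11 cells (500 cells/well, colchicine-free medium) and left 72 h at 37 degree C. CellTiter-Glo luminescence then yields AC50 values.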

A short description of assay [2]: qHTS of pediatric cancer cell lines to identify multiple opportunities for drug repurposing: Primary screen for TC32 cells (AID 1347089). Further: nearly all actives have a fitted effect of over 60% in size. Further: potency means the concentration at half of the fitted maximal effect. In outline: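 Luminescent CellTiter-Glo read-out of metabolically active TC32 cells after 48 h compound exposure. Primary: MIPE 11-point, 0.78 nM–46 µM; NPC 8-point, 0.59 nM–46 µM. Confirmatory: 11-point dilutions.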
The nature of assay [3]: qHTS of pediatric cancer cell lines to identify multiple opportunities for drug repurposing: Primary screen for SJ-GBM2 cells (AID 1347091). Further: potency means the concentration at half of the fitted maximal effect. In outline: (§1)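 Cell viability, CellTiter-Glo luminescence; 500-1,000 cells/well, 8- or 11-point titration, 48 h compound exposure at 37 degrees C, 5% CO2. Controls: DMSO neutral, bortezomib 2.3 µM final as positive.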
Assay [4] can be described thus: qHTS of pediatric cancer cell lines to identify multiple opportunities for drug repurposing: Primary screen for SK-N-MC cells (AID 1347093). Further: potency means the concentration at half of the fitted maximal effect. In outline: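 Metabolically active cells were quantified by ATP-dependent luminescence (CellTiter-Glo, 15 min at room temperature) following 48 h treatment. Cells had been plated at 500-1,000 per well and settled for 5 h beforehand.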

Assay [5] is described as follows: qHTS of pediatric cancer cell lines to identify multiple opportunities for drug repurposing: Primary screen for BT-37 cells (AID 1347094). Further: potency means the concentration at half of the fitted maximal effect. An outline of the steps:
(§2)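 Viability was measured as metabolically active cells after 48 hours of treatment, read by CellTiter-Glo luminescence. Compounds were tested at multiple final concentrations, giving concentration-response curves.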

Assay [6] can be described thus: qHTS of pediatric cancer cell lines to identify multiple opportunities for drug repurposing: Primary screen for NB-EBc1 cells (AID 1347095). Further: potency means the concentration at half of the fitted maximal effect. In outline:
as §2

Assay [7] can be described thus: qHTS of pediatric cancer cell lines to identify multiple opportunities for drug repurposing: Primary screen for U-2 OS cells (AID 1347096). Further: nearly all actives have a fitted effect of over 50% in size. Further: potency means the concentration at half of the fitted maximal effect. In outline:
(§3)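 Cells (500-1,000/well) rested 5 h, then received compounds for 48 h; metabolically active cells were measured by CellTiter-Glo luminescence. Final concentrations spanned up to 46 µM (MIPE, 11-point) or 0.59 nM-46 µM (NPC, 8-point) in primary screens, 11-point in follow-ups.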

Assay [8] can be described thus: qHTS of pediatric cancer cell lines to identify multiple opportunities for drug repurposing: Primary screen for SK-N-SH cells (AID 1347098). Further: nearly all actives have a fitted effect of over 65% in size. Further: potency means the concentration at half of the fitted maximal effect. In outline: as §3
Assay [9] in a line: qHTS of pediatric cancer cell lines to identify multiple opportunities for drug repurposing: Primary screen for A673 cells (AID 1347092). Further: nearly all actives have a fitted effect of over 45% in size. Further: potency means the concentration at half of the fitted maximal effect. An outline of the steps:
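A673 cells (500-1,000 cells/well in growth media) were pre-incubated 5 h at 37 degrees C, then exposed to compounds for 48 h. Viability was read as CellTiter-Glo luminescence; concentration-response curves came directly from the primary screen.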

Assay [10] is described as follows: qHTS of pediatric cancer cell lines to identify multiple opportunities for drug repurposing: Primary screen for Saos-2 cells (AID 1347097). Further: nearly all actives have a fitted effect of over 40% in size. Further: potency means the concentration at half of the fitted maximal effect. An outline of the steps:
as §2

The nature of assay [11]: qHTS of pediatric cancer cell lines to identify multiple opportunities for drug repurposing: Primary screen for DAOY cells (AID 1347090). Further: nearly all actives have a fitted effect of over 55% in size. Further: potency means the concentration at half of the fitted maximal effect. An outline of the steps: as §1
Assay [12] can be described thus: qHTS of pediatric cancer cell lines to identify multiple opportunities for drug repurposing: Primary screen for NB1643 cells (AID 1347099). Further: nearly all actives have a fitted effect of over 50% in size. Further: potency means the concentration at half of the fitted maximal effect. An outline of the steps:
as §2

Assay [13] in a line: NS1 protein of Zika virus - qHTS assay to identify small molecule inhibitors in human HEK 293 cells (AID 1347053). Further: series mostly up to about 46 µM; nearly all actives have a fitted effect of over 55% in size. In outline:
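Read-out is a two-antibody TR-FRET for ZIKV NS1, normalized between uninfected cells and infected cells. Compound added 1 h before MR766 infection at MOI 0.5; human HEK 293 cells incubated 24 h, 37 C.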

Consider `NC(=O)c1cccc(-c2cc(Nc3ccc(OC(F)(F)F)cc3)ncn2)c1`, for which the Potency result in assay [1], in assay [2], in assay [3], in assay [4], in [5] and in [6] was “inactive” in each case. In addition, the Potency result in [7] and in assay [8] was “inactive” throughout.

`O=C(NCc1ccncc1)C12C[C@H]3C[C@@H](C1)CC(c1ccc(Cl)cc1)(C3)C2`: the Potency result in assay [1] and in [2] was “inactive” in each case. Further, the Potency in [3] is 20900 nM (active); in assay [9], 7.43 µM (active); in [4], 0.526 µM (active); in assay [6] it was 18.7 µM (active); in assay [10] it was 11.8 µM (active).

Take `CC(C)(C)Cn1c(N)nc2ccc(-c3[nH]c(C(C)(C)C)nc3-c3ccc(F)cc3)nc21`: the Potency in [1] was 20.9 µM (active) and 23.1 µM (active); in assay [2] it was 29.4 µM (active); in assay [11] it was 23.5 µM (active); in [9], 18.7 µM (active); in [5] it was 24.3 µM (active); in assay [12], 11.8 µM (active). In addition, the Potency entry in assay [6], in assay [7] and in [10] was “inactive” in each case.

Take `C[C@H](NC(=O)c1sccc1OCc1ccc(Cl)cc1)c1ccccc1`: the Potency is 14.8 µM (active) in [1]; 18.7 µM (active) in [11]; 23.5 µM (active) in assay [9]; 13.2 µM (active) in assay [4]; 27.3 µM (active) in assay [5]. The Potency entry in assay [2], in assay [7] and in assay [8] was “inactive” throughout.

With `CO[C@H]1C[C@@H]2CC[C@@H](C)[C@@](O)(O2)C(=O)C(=O)N2CCCC[C@@H]2C(=O)O[C@H]([C@H](C)C[C@@H]2CC[C@H](OCCO)[C@H](OC)C2)CC(=O)[C@H](C)C=C(C)[C@@H](O)[C@@H](OC)C(=O)[C@H](C)C[C@H](C)C=CC=CC=C1C`, the Potency in [1] was 3.32 µM (active); in [2] it was 3.3 µM (active); in assay [5] it was 10.9 µM (active); in assay [10], 3.32 µM (active). For the same compound, the Potency result in assay [11] and in assay [12] was “inactive” throughout.

As for `COCCOC(=O)C1=C(C)NC2=C(C(=O)CC(c3ccccc3OC)C2)C1c1cccc(O)c1` (stereo unspecified), the Potency entry in assay [1], in assay [13] and in assay [7] was “inactive” throughout. Besides, the Potency in assay [9] is 23.5 µM (active); in [4] it was 18.7 µM (active); in [6], 18.7 µM (active); in assay [8] it was 13.6 µM (active); in [12], 20.9 µM (active).

As for `O=C(CCCCCCC(=O)Nc1ccccc1)NO`, the Potency in assay [1] is 4.61 µM (active) and 3.66 µM (active) and 6.62 µM (active); in assay [2], 6.64 µM (active) and 14.7 µM (active); in [11] it was 4.22 µM (active) and 5.9 µM (active); in assay [3], 1.33 µM (active) and 1.87 µM (active); in assay [4], 1.48 µM (active); in [5], 5.5 µM (active) and 7.69 µM (active). The Potency in assay [6] was 1 nM (active) and 1.48 µM (active); in [7], 3.35 µM (active) and 4.69 µM (active); in assay [10] it was 4.73 µM (active) and 5.9 µM (active); in assay [8], 2.73 µM (active) and 7.64 µM (active).

As to `COc1cc2nc(-c3ccc(N4CCN(C)CC4)cc3)nc(NCCN3CCOCC3)c2cc1OC`, the Potency is 7.31 µM (active) in [1]; 0.523 µM (active) in [2]; 0.0743 µM (active) in assay [11]; 0.0235 µM (active) in assay [9]; 0.0372 µM (active) in [4]; 3.06 µM (active) in assay [5]. Moreover, the Potency in assay [6] is 1.48 µM (active); in assay [7], 935 nM (active); in [10], 0.296 µM (active); in assay [8], 4.82 µM (active); in assay [12], 1.87 µM (active).

As for `OC[C@@H](O)[C@H](O)[C@H](O)[C@@H](O)CO`, the Potency entry in [1], in assay [2], in assay [11], in assay [3], in [9] and in assay [4] was “inactive” each time. In addition, the Potency result in assay [5], in assay [6], in [10] and in [12] was “inactive” throughout.

`CC(C)(C)COc1ccc(-n2cc(C(=O)O)cn2)cc1C#N`: the Potency result in assay [1], in assay [2], in assay [11], in [3], in [9] and in assay [5] was “inactive” in each case. In assay [10], the Potency entry is “inactive”.

As for `O=C(N[C@@H](c1ccccc1)[C@@H]1CCCCN1)c1cccc(C(F)(F)F)c1Cl`, the Potency entry in assay [1], in assay [2], in assay [11], in [3], in assay [7] and in assay [10] was “inactive” throughout. In addition, in assay [12], the Potency result is “inactive”. Besides, the Potency is 20.9 µM (active) in assay [4], 19.3 µM (active) in [5], 7.43 µM (active) in assay [6] and 21.5 µM (active) in assay [8].

In the case of `CC=CCC=CCCC(=O)[C@H]1O[C@@H]1C(N)=O`, the Potency entry in assay [1], in [2], in [11], in assay [5] and in assay [7] was “inactive” in each case. In addition, the Potency in assay [10] is 18.7 µM (active).

`NC1=N[C@@]2(c3cc(NC(=O)c4ccc(F)cn4)ccc3F)COC[C@@H]2CS1`: the Potency entry in assay [1], in assay [2] and in [7] was “inactive” throughout. Further, the Potency in assay [11] was 4.69 µM (active); in assay [3], 296 nM (active); in [9] it was 0.0074 µM (active); in assay [4] it was 0.833 µM (active); in [5], 0.122 µM (active); in [6], 1.87 µM (active). The Potency in assay [10] was 0.372 µM (active).

Take `O=C(O)[C@H]1O[C@H](Oc2cc3oc(-c4ccccc4)cc(=O)c3c(O)c2O)[C@H](O)[C@@H](O)[C@H]1O`: the Potency result in assay [1], in assay [2], in [11], in [5], in assay [6] and in assay [7] was “inactive” throughout. Also, the Potency entry in assay [8] was “inactive”. Also, the Potency in assay [12] was 0.118 µM (active).

On to `CO[C@H]1C=CC=C(C)C(=O)NC2=CC(=O)C(NCCN(C)C)=C(C[C@@H](C)C[C@H](OC)[C@@H](O)[C@@H](C)C=C(C)[C@@H]1OC(N)=O)C2=O`, for which the Potency was 7.43 µM (active) in assay [1]; 0.262 µM (active) in [2]; 3.72 µM (active) in assay [11]; 52.6 nM (active) in assay [3]; 0.0743 µM (active) in [9]; 0.187 µM (active) in assay [4]. The Potency in [5] was 0.385 µM (active); in assay [6], 0.118 µM (active); in assay [7], 935 nM (active); in assay [10] it was 2.35 µM (active); in assay [8], 0.271 µM (active).

For `COc1cc(N2CCC(N3CCN(C)CC3)CC2)ccc1Nc1ncc(Cl)c(Nc2ccccc2S(=O)(=O)C(C)C)n1`, the results for the Potency in [1], in assay [4] and in [8] were 0.651 µM (active), 0.001 µM (active) and 4.82 µM (active), respectively. The Potency entry in [2], in [11], in assay [5] and in assay [7] was “inactive” each time.

Consider `NS(=O)(=O)c1ccc(NC2=CC(=O)c3ccccc3C2=O)cc1`, for which the Potency result in assay [1], in [13], in assay [11], in assay [3] and in assay [7] was “inactive” throughout. In addition, the Potency is 10.5 µM (active) in assay [4], 11.8 µM (active) in assay [10], 30.4 µM (active) in assay [8] and 18.7 µM (active) in [12].
